# Source: the supplement of paper PMC10981050
# Test system: OCI-AML2
# Experiment: cell viability relative to vehicle control; higher = less cytotoxic
# Conditions: 10 µM; SRSF2 genotype: P95H/wt
# Outline: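 Screening covered the Selleck bioactive, kinase and epigenetic probe libraries, less identity-inconsistent compounds, on CRISPR-edited mutant clones and isogenic wild-type clones of four leukaemia lines. Cells, at 2000 per well in 50 µL medium, received a single 10 µM acoustically dispensed dose. After 48 h the supernatant was removed and CellTiter-Glo luminescence was read. Viability was analysed in Genedata Screener as percent of the on-plate vehicle control.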
row,SMILES,cell viability
1,O=C(O)c1ccc(C=C2SC(=S)N(c3cccc(C(F)(F)F)c3)C2=O)cc1,95.5%
2,Cc1cn([C@H]2C[C@H](O)[C@@H](CO)O2)c(=O)[nH]c1=O [Thymidine],91.8%
3,C[C@]12CC[C@@H]3c4ccc(OC(=O)c5ccccc5)cc4CC[C@H]3[C@@H]1CC[C@@H]2O [Estradiol Benzoate],58.4%
4,O=C(O)c1ccc(Cl)cc1O [4-Chloro-2-hydroxybenzoic acid],101%
5,C[C@H]1O[C@@H](Oc2c(-c3cc(O)c(O)c(O)c3)oc3cc(O)cc(O)c3c2=O)[C@@H](O)[C@@H](O)[C@@H]1O [Myricitrin (Myricitrine)],108%
6,OC[C@H]1O[C@H](OCC2O[C@@H](O)[C@H](O)[C@@H](O)[C@@H]2O)[C@H](O)[C@@H](O)[C@H]1O (stereo not given in full) [Melibiose],98.5%
7,CO[C@@]12[C@H](COC(N)=O)C3=C(C(=O)C(C)=C(N)C3=O)N1C[C@@H]1N[C@@H]12 [Mitomycin C],0.41%
8,CN1C(C(=O)Nc2ccccn2)=C(O)c2ccccc2S1(=O)=O [Piroxicam (Feldene)],104%
9,NC(=O)c1cn(Cc2c(F)cccc2F)nn1 [Rufinamide (Banzel)],113%
10,O=c1c(-c2ccc(O[C@@H]3O[C@H](CO)[C@@H](O)[C@H](O)[C@H]3O)cc2)coc2cc(O)cc(O)c12 [Sophoricoside],109%
11,CCOc1cc([C@@H](CS(C)(=O)=O)N2C(=O)c3cccc(NC(C)=O)c3C2=O)ccc1OC,90.1%
12,Cc1cc2c(C(=O)NCC(C)c3ccccc3)c(O)c(O)cc2c(O)c1-c1c(C)cc2c(C(=O)NCC(C)c3ccccc3)c(O)c(O)cc2c1O (stereo not given) [Sabutoclax],22.6%
13,O=S(=O)(NCCSSCCNS(=O)(=O)c1cc(Cl)ccc1Cl)c1cc(Cl)ccc1Cl,51.9%
14,CCN(CC)c1ccc2cc(C(=O)O)c(=O)oc2c1 [7-(Diethylamino)coumarin-3-carboxylic acid],100%
15,CCOC(=O)[C@H](CCc1ccccc1)N[C@@H](C)C(=O)N1[C@H](C(=O)O)C[C@@H]2CCC[C@@H]21 [Ramipril (Altace)],84.8%
16,O=c1oc2c(O)c(O)cc3c(=O)oc4c(O)c(O)cc1c4c23 [Ellagic acid],101%
17,OCC1OC(OC2OC(CO)C(O)C(O)C2O)C(O)C(O)C1O [D-(+)-Trehalose Anhydrous],99.6%
18,O=c1[nH]cnc2[nH]ncc12 [Allopurinol Sodium (Aloprim)],90.6%
19,Cc1cc(C2CCCCC2)n(O)c(=O)c1 [Ciclopirox (Penlac)],15.5%
20,CC(=O)CCc1ccccc1 [Benzylacetone],106%

row,SMILES,cell viability
1,Clc1ccc(C(Cn2ccnc2)OCc2c(Cl)cccc2Cl)c(Cl)c1 (stereo not given) [Isoconazole nitrate (Travogen)],75.9%
2,COc1c(O)c(C)cc2c1C(=O)c1c(O)cccc1C2=O [Obtusifolin],98.6%
3,NCCOCCOCCNC(=O)Cc1ccc(Nc2nc(NCc3ccc(F)cc3)nc(NCC3CCCCC3)n2)cc1 [AP-III-a4 (ENOblock)],75.2%
4,CC(=O)OC(CC(C)C1=C2CC(O)C3C4(C)CCC(=O)C(C)(C)C4CCC3(C)C2(C)CC1)C1OC1(C)C (stereo not given) [Alisol B Acetate],64.1%
5,O=C(c1cccc(Cl)c1F)N1CCN(Cc2cccc(Nc3nccs3)n2)CC1,35.6%
6,O=C(/C=C/n1cnc(-c2cc(C(F)(F)F)cc(C(F)(F)F)c2)n1)N1CC(F)(F)C1,1.41%
7,CC(=O)Cc1cc(=O)c2c(C)cc(O)c([C@@H]3O[C@H](CO)[C@@H](O)[C@H](O)[C@H]3O)c2o1 [Aloesin],105%
8,CCOC(=O)c1c(C)n(C)c2ccc(O)cc12 [Mecarbinate],92.2%
9,CC(/C=C/C=C(\C)C(=O)O[C@@H]1O[C@H](CO)[C@@H](O)[C@H](O)[C@H]1O)=C\C=C\C=C(C)\C=C\C=C(/C)C(=O)O[C@@H]1O[C@H](CO[C@@H]2O[C@H](CO)[C@@H](O)[C@H](O)[C@H]2O)[C@@H](O)[C@H](O)[C@H]1O [Crocin II],97.4%
10,Cc1c(C)c(NCC(=O)N(C)C2CCN(Cc3ccc(C(N)=O)cc3)CC2)c(C)c(C)c1N,98.7%
11,C[C@@H]1C[C@H]2[C@@H]3CCC4=CC(=O)C=C[C@]4(C)[C@@]3(Cl)[C@@H](O)C[C@]2(C)[C@@]1(OC(=O)c1ccco1)C(=O)CCl [Mometasone furoate],113%
12,N=C(N)c1ccc(OCCCCCOc2ccc(C(=N)N)cc2)cc1 [Pentamidine isethionate],65.5%
13,CC(=O)OC/C=C(/C)CCC=C(C)C [Neryl acetate],100%
14,CN1CCN(CCCN2c3ccccc3Sc3ccc(C(F)(F)F)cc32)CC1 [Trifluoperazine 2HCl],47.6%
15,COc1ccc2[nH]cc(CCNC(C)=O)c2c1 [Melatonin],118%
16,Clc1cccc(-c2nnnn2Cc2cccnc2)c1Cl,108%
17,C[C@@]12C[C@H](c3ccoc3)O[C@@]13C[C@H](OC3=O)[C@H]1[C@H]2C[C@@H]2C[C@H]1C(=O)O2 [Diosbulbin B],102%
18,COc1c(O[C@@H]2O[C@H](CO)[C@@H](O)[C@H](O)[C@H]2O)cc2occ(-c3ccc(O)cc3)c(=O)c2c1O [Tectoridin],91%
19,COc1ccc(C2CNC(=O)C2)cc1OC1CCCC1 (stereo not drawn) [S-(+)-Rolipram],96.7%
20,O=C(O)[C@]1(Cc2cccc(Nc3nccs3)n2)CC[C@@H](Oc2cccc(Cl)c2F)CC1,17.8%
